Drawing on PMC7862700, “An all-to-all approach to the identification of sequence-specific readers for epigenetic DNA modifications on cytosine”, this text covers binding signal for one sequence.

Experiment in all cases: DAPPL (digital affinity profiling via proximity ligation, sequencing); 10 mM Tris-HCl pH 7.5, 50 mM NaCl, 1 mM DTT, 4% glycerol, room temperature, 30 min; GST-TFs on glutathione beads, 16-mer random dsDNA library, 0.1% formaldehyde crosslink after washing; high values mean tight binding
Details in all cases: protein: recombinant; tags: N-terminal GST; dsDNA, one strand shown

For one assay, the target named is T1, FLI1 (Homo sapiens, UniProt Q01543 1-452).
T1 sequence: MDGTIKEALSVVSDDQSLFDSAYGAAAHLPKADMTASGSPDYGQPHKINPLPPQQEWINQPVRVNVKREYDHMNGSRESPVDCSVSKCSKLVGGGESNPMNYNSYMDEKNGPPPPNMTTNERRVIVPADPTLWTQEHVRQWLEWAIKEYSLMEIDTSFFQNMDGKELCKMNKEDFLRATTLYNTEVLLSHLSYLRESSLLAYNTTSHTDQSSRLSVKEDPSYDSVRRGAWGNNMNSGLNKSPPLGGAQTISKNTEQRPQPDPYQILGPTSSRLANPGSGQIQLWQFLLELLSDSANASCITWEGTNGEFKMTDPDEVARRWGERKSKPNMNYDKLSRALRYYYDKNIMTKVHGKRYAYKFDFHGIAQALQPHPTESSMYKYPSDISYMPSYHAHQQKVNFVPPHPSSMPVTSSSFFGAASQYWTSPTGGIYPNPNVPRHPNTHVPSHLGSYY
Put shortly: (§1)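 Each value of binding signal is a hexamer's read frequency for a factor divided by the same hexamer's frequency in the tag-only sample. Barcoded, bead-captured GST fusions of human transcription factors made in yeast were pooled with that sample and incubated with 200 nmole of a random double-stranded 16-mer DNA library in Tris/NaCl/DTT/glycerol buffer at room temperature for 30 min. Washing, 0.1% formaldehyde crosslinking, proximity ligation, PCR and Illumina NextSeq500 sequencing followed.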

For a further assay, the target named is T2, ELK1 (Homo sapiens, UniProt P19419 1-428).
T2 sequence: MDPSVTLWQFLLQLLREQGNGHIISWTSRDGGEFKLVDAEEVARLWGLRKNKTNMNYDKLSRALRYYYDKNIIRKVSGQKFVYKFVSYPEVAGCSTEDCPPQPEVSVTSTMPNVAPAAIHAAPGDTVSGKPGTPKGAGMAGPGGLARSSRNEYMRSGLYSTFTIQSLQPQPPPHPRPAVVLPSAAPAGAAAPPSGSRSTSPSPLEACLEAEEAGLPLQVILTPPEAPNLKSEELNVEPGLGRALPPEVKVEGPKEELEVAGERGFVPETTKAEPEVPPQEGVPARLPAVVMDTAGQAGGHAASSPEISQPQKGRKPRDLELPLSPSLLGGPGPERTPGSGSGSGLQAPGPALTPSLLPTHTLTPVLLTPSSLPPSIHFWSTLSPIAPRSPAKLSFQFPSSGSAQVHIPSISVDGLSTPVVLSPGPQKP
In a few lines:
as §1

For a further assay, the target named is T3, GABPA (Homo sapiens, UniProt Q06546 1-454).
T3 sequence: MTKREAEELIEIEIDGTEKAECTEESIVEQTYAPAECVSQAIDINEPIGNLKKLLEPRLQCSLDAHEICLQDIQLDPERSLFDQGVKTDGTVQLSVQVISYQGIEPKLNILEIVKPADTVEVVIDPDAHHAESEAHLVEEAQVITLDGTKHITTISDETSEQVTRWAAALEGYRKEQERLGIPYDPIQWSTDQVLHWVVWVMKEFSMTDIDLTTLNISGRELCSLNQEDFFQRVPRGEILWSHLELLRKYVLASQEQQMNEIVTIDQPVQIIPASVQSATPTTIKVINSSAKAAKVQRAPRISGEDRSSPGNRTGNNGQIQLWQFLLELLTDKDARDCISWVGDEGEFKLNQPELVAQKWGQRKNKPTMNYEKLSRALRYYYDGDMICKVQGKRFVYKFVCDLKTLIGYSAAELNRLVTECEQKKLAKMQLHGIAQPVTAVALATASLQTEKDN
In a few lines: as §1

The next assay addresses T4, ERG (Homo sapiens, UniProt P11308 1-479).
T4 sequence: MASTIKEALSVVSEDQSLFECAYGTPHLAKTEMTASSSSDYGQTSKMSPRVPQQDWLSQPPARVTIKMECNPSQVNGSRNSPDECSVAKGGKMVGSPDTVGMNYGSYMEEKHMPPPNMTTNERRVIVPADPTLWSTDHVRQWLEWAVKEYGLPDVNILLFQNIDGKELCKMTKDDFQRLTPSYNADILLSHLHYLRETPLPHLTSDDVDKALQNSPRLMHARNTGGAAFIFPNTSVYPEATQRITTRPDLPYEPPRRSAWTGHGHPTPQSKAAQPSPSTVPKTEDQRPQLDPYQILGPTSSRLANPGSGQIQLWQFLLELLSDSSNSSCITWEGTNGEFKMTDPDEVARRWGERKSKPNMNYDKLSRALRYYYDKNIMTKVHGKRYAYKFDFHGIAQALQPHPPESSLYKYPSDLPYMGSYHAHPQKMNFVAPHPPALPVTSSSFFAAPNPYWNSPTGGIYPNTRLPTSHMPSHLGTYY
In a few lines:
as §1

For a further assay, the target named is ELF1 (Homo sapiens, UniProt P32519 1-619). Put shortly:
as §1

In another assay the target is T5, EHF (Homo sapiens, UniProt Q9NZC4 1-300).
T5 sequence: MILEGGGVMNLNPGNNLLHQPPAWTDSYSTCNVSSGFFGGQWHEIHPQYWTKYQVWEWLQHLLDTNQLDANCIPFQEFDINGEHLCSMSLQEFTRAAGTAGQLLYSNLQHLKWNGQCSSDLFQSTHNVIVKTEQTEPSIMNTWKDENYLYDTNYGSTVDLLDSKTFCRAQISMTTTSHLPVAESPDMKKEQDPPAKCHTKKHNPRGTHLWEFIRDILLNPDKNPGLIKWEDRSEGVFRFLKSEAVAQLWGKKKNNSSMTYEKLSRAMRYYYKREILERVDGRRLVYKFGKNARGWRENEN
In a few lines:
as §1

Another assay has as its target SPIB (Homo sapiens, UniProt Q01892 1-262). In a few lines: as §1
The next assay concerns the target T6, ELK3 (Homo sapiens, UniProt P41970 1-407).
T6 sequence: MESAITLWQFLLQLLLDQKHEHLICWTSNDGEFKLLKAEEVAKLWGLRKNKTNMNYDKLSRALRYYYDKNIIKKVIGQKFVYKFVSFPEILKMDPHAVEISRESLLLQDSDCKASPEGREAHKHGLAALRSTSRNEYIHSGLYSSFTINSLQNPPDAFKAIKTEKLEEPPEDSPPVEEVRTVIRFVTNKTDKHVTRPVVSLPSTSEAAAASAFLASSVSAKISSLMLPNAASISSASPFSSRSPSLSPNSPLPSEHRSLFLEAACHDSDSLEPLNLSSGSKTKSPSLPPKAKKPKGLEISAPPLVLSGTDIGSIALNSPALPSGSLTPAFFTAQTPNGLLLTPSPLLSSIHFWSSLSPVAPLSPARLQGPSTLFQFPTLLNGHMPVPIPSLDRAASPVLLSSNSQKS
In a few lines: as §1

ELF1, sequence (P32519 whole entry): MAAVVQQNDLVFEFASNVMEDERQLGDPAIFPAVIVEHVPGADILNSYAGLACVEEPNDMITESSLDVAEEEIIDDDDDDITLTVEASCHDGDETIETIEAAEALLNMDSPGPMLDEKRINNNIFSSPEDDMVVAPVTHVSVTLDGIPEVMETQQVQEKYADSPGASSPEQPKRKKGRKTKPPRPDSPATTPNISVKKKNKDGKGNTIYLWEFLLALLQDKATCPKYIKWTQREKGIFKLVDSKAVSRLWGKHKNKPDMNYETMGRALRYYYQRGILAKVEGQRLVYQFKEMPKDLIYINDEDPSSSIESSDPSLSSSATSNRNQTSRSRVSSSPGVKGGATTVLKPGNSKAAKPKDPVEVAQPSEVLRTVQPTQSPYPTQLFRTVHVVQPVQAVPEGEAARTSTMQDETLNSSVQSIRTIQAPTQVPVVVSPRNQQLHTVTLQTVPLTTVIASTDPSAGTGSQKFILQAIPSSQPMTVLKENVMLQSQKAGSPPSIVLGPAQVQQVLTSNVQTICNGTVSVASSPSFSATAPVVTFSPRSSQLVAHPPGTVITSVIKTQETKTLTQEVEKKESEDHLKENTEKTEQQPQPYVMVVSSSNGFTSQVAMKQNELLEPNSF
SPIB, sequence (Q01892 whole entry): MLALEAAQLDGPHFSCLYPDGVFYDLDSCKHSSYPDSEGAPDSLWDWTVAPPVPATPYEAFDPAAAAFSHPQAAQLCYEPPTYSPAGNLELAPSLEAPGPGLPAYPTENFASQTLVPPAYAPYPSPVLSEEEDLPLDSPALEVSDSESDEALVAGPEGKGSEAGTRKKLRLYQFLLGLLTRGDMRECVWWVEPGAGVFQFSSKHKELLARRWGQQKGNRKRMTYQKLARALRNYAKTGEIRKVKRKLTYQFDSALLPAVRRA

As to TTGACG, the binding signal with FLI1 is 1.19 fold enrichment (6-mer frequency, TF over GST control); with ELK1, 1.16 fold enrichment (6-mer frequency, TF over GST control); with GABPA, 1.08 fold enrichment (6-mer frequency, TF over GST control); with ERG, 1.06 fold enrichment (6-mer frequency, TF over GST control); in the assay with ELF1 it was 1.1 fold enrichment (6-mer frequency, TF over GST control); with EHF it was 1.2 fold enrichment (6-mer frequency, TF over GST control). Further, the binding signal in the assay with SPIB is 1.11 fold enrichment (6-mer frequency, TF over GST control); in the assay with ELK3, 1.08 fold enrichment (6-mer frequency, TF over GST control).
